# Bioassay records as filed in PubChem.
# Tb PGK inh: blocks T. brucei phosphoglycerate kinase; Potency, µM (titrated, usually from 57.5 µM), for inactives: at the top dose activity change, negative = inhibition, hits mostly inhibitors; PGK/GAPDH coupled, Kinase-Glo luminescence, 60 min; 380,000 compounds, 0.043% hits; AID 602233; P07378; also: nearly all actives have a fitted effect of over 60% in size
#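 Luminescent ATP detection (Kinase-Glo Plus) follows a 60-minute room-temperature incubation, with wells lacking PGK as controls. Buffer: 100 mM TEA (pH 7.6), 5 mM MgCl2, 0.01% Tween-20. Coupling enzyme GAPDH (100 nM final) supplies unstable 1,3-BPG in-well.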
# BLM helicase inh: blocks DNA unwinding by human BLM helicase; P54132; AID 2528; Potency, µM (titrated, usually from 56.1 µM), without a hit: at the top dose activity change, negative = inhibition, most hits filed as inhibitors; recombinant BLM DNA unwinding, fluorescence dequenching; 350,000 compounds, 0.2% hits;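 also: plate controls were vehicle for no effect and no enzyme for full effect; nearly all actives have a fitted effect of over 35% in size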
# Target sequence (P54132 whole entry, looked up): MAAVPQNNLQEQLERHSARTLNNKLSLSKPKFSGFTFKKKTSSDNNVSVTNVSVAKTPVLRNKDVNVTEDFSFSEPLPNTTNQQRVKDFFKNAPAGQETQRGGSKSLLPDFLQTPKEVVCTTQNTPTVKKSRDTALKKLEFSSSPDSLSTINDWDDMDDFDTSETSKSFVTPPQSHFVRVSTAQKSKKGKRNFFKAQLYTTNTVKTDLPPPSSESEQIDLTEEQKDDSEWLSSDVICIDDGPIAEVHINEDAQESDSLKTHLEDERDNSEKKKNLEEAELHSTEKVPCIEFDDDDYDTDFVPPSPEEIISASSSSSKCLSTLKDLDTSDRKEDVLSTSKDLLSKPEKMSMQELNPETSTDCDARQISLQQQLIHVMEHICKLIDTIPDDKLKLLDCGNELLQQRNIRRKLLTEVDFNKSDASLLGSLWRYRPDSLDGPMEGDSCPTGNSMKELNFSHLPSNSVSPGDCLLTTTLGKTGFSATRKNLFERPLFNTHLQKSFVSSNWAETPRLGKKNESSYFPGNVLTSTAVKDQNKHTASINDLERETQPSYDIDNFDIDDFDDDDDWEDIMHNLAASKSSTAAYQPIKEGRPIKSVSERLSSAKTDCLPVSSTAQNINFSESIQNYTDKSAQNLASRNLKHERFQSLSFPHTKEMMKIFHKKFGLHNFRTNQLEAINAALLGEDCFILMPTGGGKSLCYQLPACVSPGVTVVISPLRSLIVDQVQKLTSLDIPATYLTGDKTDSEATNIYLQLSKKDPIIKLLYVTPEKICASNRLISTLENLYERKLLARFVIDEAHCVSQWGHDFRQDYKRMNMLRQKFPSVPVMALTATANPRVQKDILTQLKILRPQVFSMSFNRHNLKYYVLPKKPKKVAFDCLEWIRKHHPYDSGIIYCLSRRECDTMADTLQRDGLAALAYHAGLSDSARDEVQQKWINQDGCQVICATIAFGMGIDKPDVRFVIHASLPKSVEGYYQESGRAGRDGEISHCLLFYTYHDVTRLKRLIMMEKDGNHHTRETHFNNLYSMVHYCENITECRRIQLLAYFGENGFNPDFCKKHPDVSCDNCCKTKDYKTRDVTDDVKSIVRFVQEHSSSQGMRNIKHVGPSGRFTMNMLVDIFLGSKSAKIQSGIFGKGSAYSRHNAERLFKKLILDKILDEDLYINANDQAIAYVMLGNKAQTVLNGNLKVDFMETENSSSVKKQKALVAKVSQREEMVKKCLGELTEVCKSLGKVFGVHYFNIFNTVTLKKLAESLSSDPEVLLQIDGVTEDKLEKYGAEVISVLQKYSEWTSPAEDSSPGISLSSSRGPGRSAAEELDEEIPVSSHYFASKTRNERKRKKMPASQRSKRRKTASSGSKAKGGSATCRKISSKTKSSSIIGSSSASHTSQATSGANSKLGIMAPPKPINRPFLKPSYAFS
# TDP1 inh: blocks human tyrosyl-DNA phosphodiesterase 1 | Q9NUW8 | recombinant TDP1, AlphaScreen DNA substrate cleavage | Potency, µM (titrated, usually from 130 µM), without a hit: at the top dose activity change, negative = inhibition, hits mostly inhibitors | 350,000 compounds, 0.28% hits; also: nearly all actives have a fitted effect of over 40% in size
#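 Here, a 5' biotin and 3' phosphotyrosine-FITC DNA oligonucleotide reports Tdp1 activity: intact substrate bridges AlphaScreen beads, while cleavage leaves a 3' phosphate and drops signal. All incubations at room temperature.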
# APEX1 inh: APE1 (human) endonuclease inhibition | recombinant APE1, TAMRA/BHQ-2 abasic DNA cleavage fluorescence | Potency, µM (doses to about 65.8 µM), without a hit: top-dose activity change, negative = inhibition, most hits filed as inhibitors | 350,000 compounds, 0.35% hits | AID 2517;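 also: plate controls were vehicle for no effect and reference inhibitor for full effect; nearly all actives have a fitted effect of over 55% in size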
#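 APE1 at 0.75 nM final was preincubated with compound 15 min at room temperature, then 50 nM double-stranded THF abasic-site substrate (5'-TAMRA/3'-BHQ-2) was added. Fluorescence (ex 525/em 598 nm) was read kinetically; third-minus-first read gave activity.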
# RECQ1 inh: RECQ1 (human) helicase inhibition. Potency, µM (top dose mostly 57.3 µM), for the others: at the highest dose activity, negative = inhibition, actives largely listed as inhibitors. RECQ1 DNA unwinding, red fluorescence kinetic read. 240,000 compounds, 0.54% hits. P46063;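 also: plate controls were vehicle for no effect and no enzyme for full effect; nearly all actives have a fitted effect of over 30% in size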
#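 RECQ1T1 50 nM; forked duplex (20 bp + 30-nt ss tails) 200 nM, ATP 2 mM final; pH 8.0, 2 mM MgCl2, 2.5 ug/ml poly(dI-dC); 15 min compound preincubation; discontinuous kinetic read over 2 h at RT.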
# GLS inh: inhibitors of human glutaminase (GLS). AID 624170. Potency, µM (series often up to 45.5 µM), without a hit: at the top dose activity change, negative = inhibition, actives largely listed as inhibitors. O94925. 410,000 compounds, 0.21% hits. GLS enzymatic activity, qHTS titration
#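 Human kidney-isoform GLS in 45 mM KH2PO4 pH 8.2, 0.02% Tween-20, with compound, started with 1mM L-Glutamine (added stock). Glutamate oxidase/HRP/Amplex red coupled fluorescence read at start and after 30 min at RT.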
# Numbers without * were called inactive; i = inactive; u = inconclusive; x = no result shown; ! = not confirmed by another sample; [ ] = another dose, or the depositor's remark. Shown are actives, neighbours in structure and some others; about 0.85% of the full set was active somewhere. Calls follow the shape of the dose curve; as a rule, active = well fitted curve in the direction sought with a large enough effect; inconclusive = small, poorly fitted or top-dose-only effect, or another doubt; inactive = no such curve, though single readings can be large; an effect the other way counts as inactive or inconclusive. Unless noted, % is scaled to controls: 0 for no effect and ±100 for the full control effect; potency is read from the fitted curve at half-maximal effect.
SMILES,Tb PGK inh,BLM helicase inh,TDP1 inh,APEX1 inh,RECQ1 inh,GLS inh
COc1ccccc1Cn1c(=O)c2ccccc2n2c(SCC(=O)N3CCCCC3)nnc12,-10.8%,5.7%,0.6%,13.8%,3.7%,15.8µM*
O=S(=O)(c1ccc(NC(=S)NN=C2CCCCC2)cc1)N1CCOCC1,9.1%,-5.2%,4.9%,35.5µM*,-0.4%,u
Cc1ccc(NC(=O)CN(C)S(=O)(=O)c2cnc[nH]2)c(C)c1,2.7%,-1.4%,5.0%,55.9%,x,4.3%
O=C1CCCC(O)=C1N=Nc1c(Cl)cc(C(F)(F)F)cc1Cl,i,-7.8%,11.4%,u,12.6µM*,25.6%
Cc1c(Cc2ccccc2)c(=O)oc2c(O)c(O)ccc12,u,12.6µM*,9.6%,0.4%,i,u
Cn1cccc1-c1cc(C(=O)N/N=C/c2cc(Br)ccc2O)[nH]n1,1.0%,-15.1%,79.4µM*,3.1%[12.4 µM],x,-0.7%
Cc1cc2c(s1)c1cnn(Cc3ccc(Cl)cc3)c(=O)c1n2C,x,x,35.5µM*,x,x,x
Fc1cccc(Cl)c1CNc1ccc(N2CCCC2)cc1,6.2%,-1.5%,8.6%,-0.7%,-5.1%,7.94µM*
COc1ccc(-c2cc(C(F)(F)F)c3c(n2)sc2c(O)cc(=O)[nH]c23)c(OC)c1,-2.3%,-22.6%,0.0%,-0.2%,9.1%,-24.2%
O=C(CSCc1cccc(Br)c1)N=Nc1c(O)[nH]c2ccccc12,1.8%,-11.0%,9.6%,5.7%,i,-8.0%
COc1ccccc1NC(=O)C(=N\O)/C(C)=N/O,-12.2%,-3.3%,u,22.4µM*,-5.7%,54.6%
O=S(=O)(c1ccc2c(c1)OCCO2)N1CCN(S(=O)(=O)c2cccc[n+]2[O-])CC1,x,x,0.2%,x,x,x
CCOC(=O)C1=C(O)/C(=C\c2cccs2)N=C1C,-0.3%,-5.3%,-1.1%,-2.3%,-4.4%,2.8%
O=C(O)C(NC(=O)C1CCCN1C(=O)OCc1ccccc1)c1ccccc1 (configuration not stated),0.8%,0.0%,x,16.9%,x,2.6%
Cc1cccc(C(=O)Nc2ccc(N3CCC(CCN4CCOCC4)CC3)c(C(=O)O)c2)c1,u,1.8%,25.1µM*,48.2%,x,-3.9%
CC1CCN2c3cc(Cl)ccc3CC3(C(=O)OC(C)(C)OC3=O)C2C1 (configuration not stated),x,x,0.3%,x,x,x
Cc1cc2c(n1-c1ccc(C(=O)O)cc1)CCCCC2,x,-0.7%,x,5.97µM*,x,x
COc1cccc(C(=O)O/N=C(\N)c2ccccn2)c1,14.1µM*,-3.8%,x,27.1%,x,-3.4%
COC(=O)c1ccc(NC(=O)CSC2=Nc3ccccc3C3CC=NN23)cc1 (configuration not stated),-0.5%,-0.6%,4.2%,0.0%,-12.2%,14.1µM*
CN(CCC#N)C(=O)COC(=O)c1c2c(nc3ccccc13)/C(=C\c1ccco1)CC2,-28.8%,x,x,x,x,11.2µM*
NC(N)=NCCC[C@H](N)C(=O)N1CCC[C@H]1C(=O)N1CCC[C@H]1C(=O)NCC(=O)N[C@@H](Cc1ccccc1)C(=O)N[C@@H](CO)C(=O)N1CCC[C@H]1C(=O)N[C@@H](Cc1ccccc1)C(=O)O,x,1.0%,7.5%,-6.3%,-2.4%,x
NC[C@H]1O[C@H](O[C@H]2[C@H](O[C@@H]3O[C@H](CO)[C@@H](O)[C@H]3O)C(O)[C@H](N)C[C@@H]2N)[C@H](N)[C@@H](O)[C@@H]1O (some centres not stated),x,x,x,4.2%[21 µM],x,x
Oc1ccc(CNc2cccnc2)c2cccnc12,x,x,4.7%,x,x,x
Nc1c(S(=O)(=O)O)cc(NC(=O)c2ccccc2)c2c1C(=O)c1ccccc1C2=O,x,u,x,21.2µM*,x,u
COCCNc1nc2c(c(=O)n(Cc3ccccc3F)c(=O)n2C)n1C,-8.7%,0.8%,x,37.1%,x,15.8µM*
SMILES,Tb PGK inh,BLM helicase inh,TDP1 inh,APEX1 inh,RECQ1 inh,GLS inh
O=C(CN1CCN(c2ccc(O)cc2)CC1)N1CCc2ccccc21,-3.6%,-1.3%,5.7%,9.3%,x,8.91µM*
O=C(COC(=O)c1c2c(nc3ccccc13)/C(=C\c1ccco1)CC2)NC1CCCC1,-17.7%,x,x,x,x,u
Cc1ccc2nc(-c3ccsc3)c(NC3CCCC3)n2c1,-2.1%,-6.2%,-2.3%,0.5%,i,1.58µM*
Nc1c(C(=O)Nc2ccccc2F)sc2nc(-c3ccco3)ccc12,-9.9%,-9.5%,1.0%,-6.1%,5.3%,-3.1%
O=C(Nc1ccccc1)c1ccccc1NS(=O)(=O)c1ccc(Cl)s1,0.0%,-4.9%,0.0%,6.6%,9.6%,24.0%
CCCC(=O)c1cc(O)c(O)cc1O,x,x,u,0.891µM*,1.12µM*,-46.1%[99.4 µM]
Cc1cc(S(=O)(=O)Nc2nc(CN3CCOCC3)nc3sc4c(c23)CCC4)cc(C)c1C,-8.1%,x,-11.7%,-11.8%,x,u
CCn1c(C)nc2cc(C(=O)N/N=C/c3ccc(O)c(O)c3O)ccc21,-12.3%,6.31µM*,-2.7%,-9.0%,10.5%,u
COc1ccc(-c2nc3c(C#N)c[nH]n3c2NC2CCCCC2)cc1,-1.7%,-0.5%,2.9%,x,x,12.6µM*
COC(=O)[C@H]1[C@@H]2C[C@H]3c4[nH]c5ccccc5c4CCN3C[C@@H]2CC[C@@H]1O,x,0.4%,4.8%,-9.8%,-6.6%,x
N#CC1(C#N)C(c2ccccc2)OC23CCCCC2C1(C#N)C(=N)O3 (configuration not stated),0.3%,-5.3%,-2.3%,-1.8%,12.6µM*,-1.9%
CCN1/C(=C/C(C)=C/c2sc3ccccc3[n+]2CC)Sc2ccccc21,u,u,8.1%,-13.8%,12.6µM*,u
Cc1ccc(OCC(=O)c2cc(C)c(C)cc2C)c([N+](=O)[O-])n1,i,-17.7%,-5.0%,u,i,-5.3%
CCn1c(=O)c(C(=O)NCCCc2ccccc2)c(O)c2ccccc21,-0.5%,-9.6%,56.2µM*,4.5%,x,-0.1%
Cc1oc2c(O)c(O)ccc2c(=O)c1-c1ccc(Cl)cc1,-13.6%,-14.2%,x,5.6%,x,31.6%
COc1ccc(S(=O)(=O)NCCCC(=O)Nc2ccc(Sc3ccc(N)cc3)cc2)cc1,x,-7.3%,17.4%,-3.2%,-5.4%,x
COc1ccc(OC)c(NC(=O)COC(=O)CCC2CCCC2)c1,-4.8%,x,-2.5%[56.1 µM],-3.3%,x,-1.4%
Cc1cc(C)c(S(=O)(=O)c2c(C)cccc2C)c(Cl)n1,i,-0.6%,2.9%,0.0%,-5.3%,11.2µM*
